Read-out in assay [1]: Collagen I, COL1A1 (gene 1277)
The experiment in a line: BSK_MyoF_CollagenI: BioMAP Diversity Plus: MyoF Assay for Collagen I Biomarker Activity (AID 2284238). The settings on record: primary human lung fibroblasts. A digest of the protocol: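 ELISA readout of Collagen I after 24 h chemical treatment of primary human lung fibroblast cultures; gain of signal scored relative to DMSO vehicle baseline.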

Read-out in assay [2]: Collagen III, COL3A1 (gene 1281)
The experiment in a line: BSK_MyoF_CollagenIII: BioMAP Diversity Plus: MyoF Assay for Collagen III Biomarker Activity (AID 2284239). The settings on record: primary human lung fibroblasts. A digest of the protocol: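 Lung fibroblast culture; 24 h compound exposure; collagen III by ELISA; gain-of-signal fit vs DMSO baseline.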

The nature of assay [3]: CCTE_Mundy_HCI_hNP1_Casp3_7: CCTE's Caspase-Glo 3/7 Assay in human neuroprogenitor cells for Apoptosis, Mundy Lab (AID 2284240). An outline of the steps:
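Apoptosis is scored by activated caspase-3/7 luminescence in WA09-derived neural progenitor cells, measured 26.5 h after chemical dosing. Values represent gain of signal relative to DMSO vehicle.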

A short description of assay [4]: CCTE_Mundy_HCI_hNP1_CellTiter: CCTE's Cell Titer-Glo 2 Assay in human neuroprogenitor cells for Viability, Mundy Lab (AID 2284241; active means hit-call score of the fitted dose curve at least 0.9, where 1 is the maximum). A digest of the protocol: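 Human neural progenitor cells (hNP1, WA09-derived) were plated on poly-L-ornithine/laminin and grown 40 to 44 hours at 37 °C, 5% CO2 before chemical addition. Twenty-four hours later, ATP was measured by CellTiter-Glo luminescence; loss of signal versus DMSO indicates reduced viability.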
For orientation: ATP-based viability assays read luminescence as a measure of living cells.

Read-out in assay [5]: Interleukin 17F (IL17F), IL17F (gene 112744)
The experiment in a line: BSK_BT_xIL17F: BioMAP Diversity Plus: BT Assay for Interleukin 17F (IL17F) Biomarker Activity (AID 2284243). Particulars: primary human B cells with PBMC. A digest of the protocol: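 Secreted IL-17F, read on LumineX xMAP beads, was taken as the endpoint. Cultures combined human B cells and peripheral blood mononuclear cells, sampled 24 hours after dosing, with DMSO serving as negative control.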

Read-out in assay [6]: Actin alpha 1 (ACTA1), ACTA1 (gene 58)
The experiment in a line: BSK_MyoF_ACTA1: BioMAP Diversity Plus: MyoF Assay for Actin alpha 1 (ACTA1) Biomarker Activity (AID 2284244). The settings on record: primary human lung fibroblasts. A digest of the protocol: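 Human lung fibroblasts (MyoF system) dosed with test chemical for 24 h; α-SMA measured by ELISA. Gain of signal fitted relative to DMSO negative control as baseline.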

Read-out in assay [7]: Interleukin 2 (IL2), IL2 (gene 3558)
The experiment in a line: BSK_BT_xIL2: BioMAP Diversity Plus: BT Assay for Interleukin 2 (IL2) Biomarker Activity (AID 2284245). The settings on record: primary human B cells with PBMC. A digest of the protocol: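 Human B cells co-cultured with PBMC, exposed to test chemical for 24 h. Secreted IL-2 quantified by Luminex xMAP bead immunoassay; activity fitted in the positive direction relative to DMSO vehicle baseline.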

Read-out in assay [8]: Basic fibroblast growth factor (bFGF), FGF2 (gene 2247)
The experiment in a line: BSK_MyoF_bFGF: BioMAP Diversity Plus: MyoF Assay for Basic fibroblast growth factor (bFGF) Biomarker Activity (AID 2284246). Particulars: primary human lung fibroblasts. A digest of the protocol: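 Human lung fibroblasts were dosed with chemicals and bFGF was quantified by ELISA 24 h later. Activity was fitted in the gain-of-signal direction relative to DMSO as negative control and baseline. Parallel SRB total-protein staining tracked overt cytotoxicity.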

Read-out in assay [9]: Collagen IV, COL4A1 (gene 1282)
The experiment in a line: BSK_MyoF_CollagenIV: BioMAP Diversity Plus: MyoF Assay for Collagen IV Biomarker Activity (AID 2284247). Particulars: primary human lung fibroblasts. A digest of the protocol:
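Primary human lung fibroblasts were exposed to test chemicals and sampled 24 h after dosing. Collagen IV levels were measured by ELISA and fitted in the positive direction against DMSO as negative control and baseline.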

Read-out in assay [10]: Monokine induced gamma interferon (MIG), CXCL9 (gene 4283)
The experiment in a line: BSK_KF3CT_MIG: BioMAP Diversity Plus: KF3CT Assay for Monokine induced gamma interferon (MIG) Biomarker Activity (AID 2284248). Particulars: primary human keratinocytes with fibroblasts. An outline of the steps:
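ELISA read-out of MIG after 24 h chemical exposure of human skin primary co-culture (keratinocytes, foreskin fibroblasts). Gain of signal relative to DMSO negative control was analysed.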

Read-out in assay [11]: Vascular cell adhesion molecule 1 (VCAM1), VCAM1 (gene 7412)
The experiment in a line: BSK_BF4T_VCAM1: BioMAP Diversity Plus: BF4T Assay for Vascular cell adhesion molecule 1 (VCAM1) Biomarker Activity (AID 2284249). The settings on record: primary human bronchial epithelial cells with fibroblasts. An outline of the steps: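 Human bronchial epithelial cell and dermal fibroblast co-culture exposed 24 h. VCAM-1 measured by ELISA; parallel SRB total-protein staining for cytotoxicity. Fitted in positive direction relative to DMSO.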

Read-out in assay [12]: Collagen I, COL1A1 (gene 1277)
The experiment in a line: BSK_hDFCGF_CollagenI: BioMAP Diversity Plus: hDFCGF Assay for Collagen I Biomarker Activity (AID 2284250). The settings on record: primary human foreskin fibroblasts. A digest of the protocol:
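Primary human foreskin fibroblasts (hDFCGF system) exposed to chemical for 24 h; Collagen I measured by ELISA. Activity fitted in the positive direction relative to DMSO baseline, with SRB total-protein staining in parallel cultures for overt cytotoxicity.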

Read-out in assay [13]: Interferon-inducible T-cell alpha chemoattractant (ITAC), CXCL11 (gene 6373)
The experiment in a line: BSK_hDFCGF_ITAC: BioMAP Diversity Plus: hDFCGF Assay for Interferon-inducible T-cell alpha chemoattractant (ITAC) Biomarker Activity (AID 2284251). Particulars: primary human foreskin fibroblasts. A digest of the protocol: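 Fibroblasts (human foreskin, primary) are treated with chemical, cultured 24 h, then assayed for I-TAC by ELISA. Overt toxicity is checked in parallel cultures by sulforhodamine B staining of total protein at the same time point.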

Assay [14] in a line: TAMU_PeakParms_SingleDonor1434_QT: Texas A&M University (TAMU) 1.5-hr Human Induced Pluripotent Stem Cell (iPSC)-derived Cardiomyocytes Calcium (Ca+2) Flux Assay for Cardiotoxicity: QT (decay-rise ratio) (AID 2284235; active means hit-call score of the fitted dose curve at least 0.9, where 1 is the maximum). An outline of the steps: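 iPSC-derived cardiomyocytes (single donor 1434) dosed at 0.2, 1, 10, 100 uM final in 0.5% DMSO, 90 min at 37C. Ca2+ flux fluorescence decay/rise ratio; EC05 (5% increase versus DMSO) as POD, excluding beat-arrest and severe-notch data.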

Assay [15] can be described thus: UKN4_HCS_LUHMES_cell_viability: Viability Assessment in the University of Konstanz (UKN) Leist Lab Neurite Outgrowth Assay in human LUHMES cells (UKN4) (AID 2284232). An outline of the steps: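 LUHMES cells differentiated 2 days, replated without cAMP/GDNF, then exposed to compounds for 24 h from attachment. Viability read by high-content fluorescence imaging after 30 min live-staining with H-33342 and calcein-AM; bidirectional fit relative to DMSO baseline.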

A short description of assay [16]: UKN2_HCS_IMR90_cell_viability: Viability Assessment in the University of Konstanz (UKN) Leist Lab Neural Crest Cell Migration Assay in human induced IMR90 Pluripotent Stem Cells (UKN2) (AID 2284233).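 Further: viability of neural crest cells differentiated from IMR90 iPSC measured by calcein-AM fluorescence imaging; cells exposed to compound for 24 h after a 24 h migration phase.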 An outline of the steps:
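Human IMR90-derived neural crest cells were allowed to migrate for 24 h into a cell-free zone, then exposed to test chemicals for 24 h. Calcein-AM and Hoechst staining with high-content imaging gave viability, analysed against DMSO baseline.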

Assay [17] is described as follows: TAMU_HCS_1.5hr_SingleDonor1434_Cytotoxicity: Cytotoxicity Assessment using High-content Screening (HCS) Fluorescent Imaging for the Texas A&M University (TAMU) 1.5-hr Human Induced Pluripotent Stem Cell (iPSC)-derived Cardiotoxicity Assay (AID 2284234; active means hit-call score of the fitted dose curve at least 0.9, where 1 is the maximum). A digest of the protocol: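 Human iPSC-derived cardiomyocytes dosed at 0.2, 1, 10, 100 uM final (0.5% DMSO) for 90 min at 37 C. Hoechst 33342-stained nuclei counted by 10x high-content imaging; POD is EC10, a 10% drop in total cell count versus DMSO.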

The nature of assay [18]: CCTE_Mundy_HCI_Cortical_NOG_NeuronCount: CCTE's Neurite Outgrowth Assay in rat cortical cells for Neuron Count, Mundy Lab (AID 2284236; active means hit-call score of the fitted dose curve at least 0.9, where 1 is the maximum;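 further: neurons counted by imaging betaIII-tubulin and Hoechst stained cortical cells; cells exposed to compound for about 48 hours before fixation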). An outline of the steps:
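Read-out: neuron number by high-content imaging of betaIII-tubulin (Alexa Fluor-488) and Hoechst-labelled rat primary cortical cells.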

A short description of assay [19]: CCTE_Mundy_HCI_Cortical_NOG_BPCount: CCTE's Neurite Outgrowth Assay in rat cortical cells for Branch Point Count, Mundy Lab (AID 2284237).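 Further: branch points counted about two days after chemical exposure.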 An outline of the steps:
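Measured 50.33 h after dosing, this morphology endpoint uses rat primary cortical cultures labelled for betaIII-tubulin. Branch points are quantified by high-content imaging, with DMSO as negative control and baseline.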

Assay [20] is described as follows: CCTE_Mundy_HCI_Cortical_Synap_Neur_Matur_NeuronCount: CCTE's Synaptogenesis and Neurite Maturation Assay in rat cortical cells for Neuron Count, Mundy Lab (AID 2284242; active means hit-call score of the fitted dose curve at least 0.9, where 1 is the maximum;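 further: neuron number from Hoechst nuclei and MAP2 staining by high-content imaging; hits reduce neuron count versus DMSO baseline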). An outline of the steps:
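Rat primary cortical cells received AraC at DIV 5 to arrest glia, then were dosed with chemicals at DIV 7 through DIV 12. Fixed cells were stained for nuclei, MAP2 and synaptophysin, and neurons were counted by high-content imaging relative to DMSO.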

SMILES strings stand for the structures. Several values for one entry are separate records, joined by “and”; a condition that tells them apart may be missing. Equal values may be shown once. Records with an inconclusive call do not appear. Where a structure was tested more than once in an assay, its records may differ in their call. Activity calls are given as the source filed them. How the source made its calls, unless noted: active means hit-call score of the fitted dose curve at least 0.9, where 1 is the maximum; inactive means score below 0.9.

As usually defined, the AC50 is the midpoint of the concentration-response curve, whichever way the signal moves.

As to `C=C(C)C(=O)OCCC(F)(F)C(F)(F)C(F)(F)C(F)(F)C(F)(F)C(F)(F)F`, the outcome in assay [1], in assay [2], in assay [3], in [4], in assay [5] and in assay [6] was inactive. The outcome in assay [7], in [8], in assay [9], in assay [10], in [11] and in [12] was inactive. The outcome in assay [13] was inactive.

On to `c1ccc2cc3c(ccc4ccccc43)cc2c1`, for which the result in [14] was inactive.

On to `NCC(F)(F)C(F)(F)C(F)(F)C(F)(F)C(F)(F)C(F)(F)C(F)(F)F`, for which the result in [1], in [2], in [5], in assay [6], in [7] and in assay [8] was inactive. Moreover, the result in assay [9], in [10], in [11], in assay [12] and in assay [13] was inactive. Also, the AC50 in assay [13] was 12.1 µM (active).

On to `CC#C[C@]1(O)CC[C@H]2[C@@H]3CCC4=CC(=O)CCC4=C3[C@@H](c3ccc(N(C)C)cc3)C[C@@]21C`, for which the result in assay [15] and in assay [17] was inactive. The AC50 in [16] is 16.5 µM (active) and 8.62 µM (active); in assay [18], 69.2 µM (active) and 15 µM (active); in [19], 26.2 µM (active) and 24.2 µM (active); in assay [3] it was 13.5 µM (active) and 18.4 µM (active); in assay [4] it was 27.4 µM (active) and 21.6 µM (active); in assay [20], 22.9 µM (active) and 25.2 µM (active).

`C[C@@H]1C[C@H]2[C@@H]3CCC4=CC(=O)C=C[C@]4(C)[C@@]3(F)[C@@H](O)C[C@]2(C)[C@@]1(O)C(=O)COP(=O)(O)O`: the result in assay [1], in [2], in assay [5], in assay [6], in assay [8] and in [9] was inactive. Also, the outcome in assay [10], in assay [11], in assay [12] and in assay [13] was inactive. Also, the AC50 in [5] is 0.277 µM (active); in [6] it was 0.267 µM (active); in assay [7], 807 nM (active) and 148 nM (active); in [13], 1.1 µM (active).

(Values after PubChem BioAssay (EPA / NIEHS).)
